Measurements: PubChem BioAssay AID504683 (Southern Research Specialized Biocontainment Screening …, 2011)
Entries with a potency or affinity are not part of this list. The source made the active and inactive calls. How the calls were made is not given here.

Assay: cytotoxicity control, cell-based, set 2 (AID 504683)
Conditions: THP-1 human monocytes; series mostly up to 100 µM

Question: With `O=C(CSc1nccc(=O)[nH]1)Nc1ccc(N2CCOCC2)cc1` as the compound, how does the outcome read?
Answer: The outcome was “inactive”.

Question: For `COC(=O)C(C)Oc1ccc(-c2nccc(-c3ccccn3)n2)cc1` (stereo not drawn), which outcome is on record?
Answer: Its outcome is “inactive”.

Question: For `Cc1nc(SCC(=O)N(C)c2ccccc2)[nH]c(=O)c1C`, which outcome is on record?
Answer: The outcome was “inactive”.

Question: For `O=C(CSc1ncccn1)NC1CCCCC1`, which outcome is on record?
Answer: The outcome was “inactive”.

Question: Which outcome does the source give for `Cc1cc(=O)[nH]c(=S)[nH]1` here?
Answer: The outcome was “inactive”.

Question: Which outcome does the source give for `COc1cc(NC(=O)C/C(C)=N/NC(=O)c2ccccn2)c(OC)cc1Cl` here?
Answer: The outcome was “inactive”.

Question: With `O=C(CSc1ccccn1)NC1CCCCC1` as the compound, how does the outcome read?
Answer: Its outcome is “inactive”.

Question: With `CCOC(=O)CSc1nc(C)c(C)c(=O)[nH]1` as the compound, how does the outcome read?
Answer: Its outcome is “inactive”.

Question: For `Cc1cc(=O)[nH]c(SCC(=O)Nc2ccccc2)n1`, which outcome is on record?
Answer: The outcome was “inactive”.

Question: With `COC(=O)c1ccc(CNc2c(N3CCCC3)c(=O)c2=O)cc1` as the compound, how does the outcome read?
Answer: Its outcome is “inactive”.

Question: With `COC(=O)CCc1nc2c(C#N)c(-c3ccc(Cl)cc3)ccn2n1` as the compound, how does the outcome read?
Answer: Its outcome is “inactive”.

Question: For `Cc1ccc(NC(=O)COC(=O)CCc2c[nH]c3ccccc23)cc1[N+](=O)[O-]`, which outcome is on record?
Answer: Its outcome is “inactive”.

Question: Which outcome does the source give for `COC(=O)C(C)Oc1ccc(Cc2ncc(C(F)(F)F)cc2Cl)cc1` (stereo not drawn) here?
Answer: The outcome was “inactive”.

Question: With `O=C(/C=C\c1cccs1)N1CCN(Cc2ccc3c(c2)OCO3)CC1` as the compound, how does the outcome read?
Answer: Its outcome is “inactive”.

Question: With `CCOC(=O)COc1ccc(/C=C2\NC(=S)N(CC)C2=O)cc1` as the compound, how does the outcome read?
Answer: The outcome was “inactive”.

Question: For `Cc1nc(SCC(N)=O)[nH]c(=O)c1C`, which outcome is on record?
Answer: The outcome was “inactive”.

Question: Which outcome does the source give for `Cc1c[nH]c(=S)[nH]c1=O` here?
Answer: The outcome was “inactive”.

Question: For `CCSc1nc(C)c(C)c(=O)[nH]1`, which outcome is on record?
Answer: The outcome was “inactive”.

Question: With `COC(=O)C1CC(=O)N(c2ccc(OCc3ccccc3Cl)cc2)C1` (stereo not drawn) as the compound, how does the outcome read?
Answer: Its outcome is “inactive”.

Question: With `O=C(CSc1nc2ccccc2c(=O)[nH]1)NC1CCCCC1` as the compound, how does the outcome read?
Answer: The outcome was “inactive”.

Question: For `Cc1ccc(NC(=O)C2C3/C=C\CCCCC32)cc1C` (stereo not drawn), which outcome is on record?
Answer: Its outcome is “inactive”.

Question: Which outcome does the source give for `O=c1[nH]c(=S)[nH]c2ccccc12` here?
Answer: The outcome was “inactive”.

Question: Which outcome does the source give for `Cc1nc(SCc2ccccc2Cl)[nH]c(=O)c1C` here?
Answer: Its outcome is “inactive”.

Question: With `CC(=NCc1ccc2c(c1)OCO2)C1=C(O)c2ccccc2C1=O` as the compound, how does the outcome read?
Answer: The outcome was “inactive”.

Question: Which outcome does the source give for `O=C(CSc1nc2ccccc2c(=O)[nH]1)NCc1ccc(Cl)cc1` here?
Answer: Its outcome is “inactive”.

Question: For `CCc1ccc(/C=C2/C(=O)N(C)C(=S)N2CC(=O)OC)s1`, which outcome is on record?
Answer: Its outcome is “inactive”.

Question: Which outcome does the source give for `O=C(CSc1nccc(=O)[nH]1)Nc1ccc(Oc2ccccc2)cc1` here?
Answer: Its outcome is “inactive”.

Question: For `O=C(CSc1nc(O)cc(=O)[nH]1)Nc1ccccc1`, which outcome is on record?
Answer: The outcome was “inactive”.

Question: For `CCOC1OC(=O)C(Cl)=C1Nc1ccccc1C` (stereo not drawn), which outcome is on record?
Answer: The outcome was “inactive”.

Question: For `Cc1nc(SCC(=O)NC2CCCCC2)[nH]c(=O)c1C`, which outcome is on record?
Answer: Its outcome is “inactive”.

Question: For `Cc1[nH]c(=S)[nH]c(=O)c1C`, which outcome is on record?
Answer: Its outcome is “inactive”.

Question: Which outcome does the source give for `CC1CCN(C(=O)C2CCN(c3nnc(-n4cccc4)s3)CC2)CC1` here?
Answer: Its outcome is “inactive”.

Question: Which outcome does the source give for `CCSc1nc2ccccc2c(=O)[nH]1` here?
Answer: Its outcome is “inactive”.
